Source: PubChem (National Center for Advancing Translational Sciences (NCATS))
TRHR PAM = qHTS for Small Molecule Agonists and Allosteric Enhancers of Human TRH Receptor: Primary Screen for Enhancers; Thyrotropin-releasing hormone receptor (Homo sapiens), P34981; TRHR cells, fluo-8 calcium fluorescence, EC20 TRH enhancement; enhancement, % at 2 µM; actives 0.66% (n = 360,000); AID 493056, 2011; in the data active = enhancement above about 30%
Target sequence (P34981 whole entry, looked up): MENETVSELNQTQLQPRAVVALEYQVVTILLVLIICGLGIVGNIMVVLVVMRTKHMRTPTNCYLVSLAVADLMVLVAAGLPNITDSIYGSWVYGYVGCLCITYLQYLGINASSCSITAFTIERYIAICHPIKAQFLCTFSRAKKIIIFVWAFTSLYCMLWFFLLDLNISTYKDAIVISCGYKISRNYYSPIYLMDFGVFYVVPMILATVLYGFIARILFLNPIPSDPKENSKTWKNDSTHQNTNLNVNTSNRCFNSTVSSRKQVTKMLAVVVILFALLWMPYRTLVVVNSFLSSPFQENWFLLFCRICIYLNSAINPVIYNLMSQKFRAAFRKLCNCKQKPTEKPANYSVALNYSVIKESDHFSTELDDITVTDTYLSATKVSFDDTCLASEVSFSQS
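Enhancer read-out: after compound pinning and an initial kinetic agonist-mode read, an EC20 of TRH (10 nM final) was injected and fluo-8 calcium signal (Ex 480/Em 530) followed at 1 s/cycle for 100 cycles in TRHR-expressing cells.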
PTAP TSG101 blk = qHTS Assay for Iinhibitors of HIV-1 Budding by Blocking the Interaction of PTAP/TSG101 | Fluorescence polarization, FITC-PTAP peptide / Tsg101 binding | Potency, µM (highest dose often 115 µM), usual class: inhibitors | Tumor susceptibility gene 101 protein (Homo sapiens), Q99816 | 340,000 tested, under 10 active; active = well fitted inhibition curve with a large enough effect in the main read-out, with a control signal flat, not every such curve was filed as active; inconclusive = small, poorly fitted or top-dose-only effect, or effect the other way, or a change in a side signal; inactive = no such curve, though single readings can be large or run the other way
Target sequence (Q99816 whole entry, looked up): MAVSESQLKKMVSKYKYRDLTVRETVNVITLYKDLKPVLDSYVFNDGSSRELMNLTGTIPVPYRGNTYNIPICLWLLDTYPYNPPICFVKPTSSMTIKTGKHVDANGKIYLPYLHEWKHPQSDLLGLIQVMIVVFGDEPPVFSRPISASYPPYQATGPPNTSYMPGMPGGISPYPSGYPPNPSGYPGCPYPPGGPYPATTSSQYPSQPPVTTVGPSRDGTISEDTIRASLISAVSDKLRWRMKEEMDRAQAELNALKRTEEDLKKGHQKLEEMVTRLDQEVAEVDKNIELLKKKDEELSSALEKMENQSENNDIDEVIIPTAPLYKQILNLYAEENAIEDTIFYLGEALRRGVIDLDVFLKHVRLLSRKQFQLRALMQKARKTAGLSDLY
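Tsg101 binding domain (10 uM final) was mixed with compound and a FITC-labeled PTAP peptide (50 nM final) in HEPES pH 7.5 buffer with NaCl, Tween 20, EDTA and TCEP; fluorescence polarization was read after 20 min at r.t.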
TRHR ag = qHTS for Small Molecule Agonists and Allosteric Enhancers of Human TRH Receptor: Primary Screen for Agonists; AID 493084, 2011; activation, % at 2 µM; TRHR cells, calcium flux fluo-8, FDSS agonist mode; Thyrotropin-releasing hormone receptor (Homo sapiens), P34981; actives 0.18% (n = 360,000); in the data active = activation above about 30%
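Agonist-mode FDSS calcium read (Ex 480/Em 530, 1 s cycles) in 1536-well TRHR cells with fluo-8 dye, after 10-cycle baseline and 23 nL compound addition; TRH at EC20 (10 nM final) added afterwards for the enhancer phase.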
TRPML1 agonist = qHTS for Agonists of the Human Mucolipin Transient Receptor Potential 1 (TRPML1). activation, % (test concentration not listed). actives 0.12% (n = 410,000). TRPML1-expressing cells, Ca2+ dye fluorescence, FDSS; in the data active = activation above about 50%; inconclusive = mostly about 30% to 49%
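Tetracycline-induced TRPML1-DL cells are seeded and incubated overnight before loading with a no-wash Ca2+ dye and quencher. Agonist activity is taken from the 110 s fluorescence read following compound pin-transfer on an FDSS, before EC80 54-4 challenge.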
TRPML1 inh = qHTS for Inhibitors of the Human Mucolipin Transient Receptor Potential 1 (TRPML1) | actives 0.02% (n = 390,000) | activity change, negative = inhibition, % (test concentration not listed) | Mucolipin-1 (Homo sapiens), Q9GZU1 | TRPML1-inducible cells, Ca2+ dye fluorescence, FDSS; stronger effect = lower value; inhibition of EC80 agonist-evoked calcium signal | AID 624415, 2012; in the data active = activity change below about -50%; inconclusive = between about -30% and that limit;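 also: stimulus is agonist 54-4 at its EC80 concentration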
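Calcium fluorescence in TRPML1-DL cells induced overnight with Tet: a 110 s read after compound pin addition, then a 110 s antagonist read after challenge with 54-4 at 4 uM final (EC80).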
Each line names hits and unclear results; the compound was inactive in the other large screens. This is a sample that favours compounds with a hit; in the whole collection about 0.81% have one here.

O=C(Nc1cc2c3c(c1)CC(=O)N3CCC2)c1ccccc1Br	TRHR PAM 33.9
Cc1cccc(C(=O)Nc2sc(C)c(-c3ccccc3)c2C#N)c1	none
O=c1oc2ccccc2cc1-c1nc(-c2ccccc2)no1	none
S=C(NCc1ccco1)N1CCN(c2nc(-c3ccccc3)cs2)CC1	TRHR PAM 30
CCCN(CCC)c1ccc(/C=C/c2sc3ccccc3[n+]2CCCCI)cc1	none (no result: TRHR PAM, PTAP TSG101 blk, TRHR ag, TRPML1 inh)
C/C(CC(=O)Nc1ccccc1)=N\NC(=O)COc1ccc(C)cc1Br	TRHR PAM 33.7
Cc1cccc(OCCC(=O)NCC(=O)Nc2c(C)cccc2C)c1	TRHR PAM 31.1
CCCCCC(=O)C(=O)c1ccc(O)cc1O	TRHR PAM 33.7
COCC(=O)NNS(=O)(=O)c1ccccc1[N+](=O)[O-]	none
CC(=O)Nc1ccc(N=Cc2c(O)c(C(=O)Nc3ccccc3)cc3ccccc23)cc1	PTAP TSG101 blk inconclusive, TRHR ag 109
C/C(=N\Nc1ccc([N+](=O)[O-])cc1[N+](=O)[O-])c1ccc(-n2nncc2C(C)(C)C)cc1	TRPML1 agonist 76.0
CCSc1nnc2nc(C)cc(C)n12	none
CC(C)c1ccc(N(CC(=O)NCc2ccco2)C(=O)CCC(=O)Nc2ccccn2)cc1	TRHR PAM 39
CCCN1C(=O)/C(=C\C=C2\N(CC)c3ccccc3C2(C)C)SC1=S	PTAP TSG101 blk inconclusive, TRHR ag 35.6
N#Cc1nc(Nc2cccc(C(F)(F)F)c2)nc(NC2CCCC2)n1	none (no result: PTAP TSG101 blk, TRPML1 agonist, TRPML1 inh)
O=C(NCC1CCCO1)c1ccc(NC(=O)c2cccc(Br)c2)cc1 (configuration not stated)	none (no result: TRPML1 agonist, TRPML1 inh)
Nc1c(C(=O)c2ccccc2)sc2nsc(SCCN3CCOCC3)c12	TRHR ag 89.1, TRPML1 agonist inconclusive
CCCN1C(=O)/C(=C\C=C2/Sc3ccccc3N2CC)SC1=S	none (no result: PTAP TSG101 blk, TRPML1 agonist, TRPML1 inh)
COc1ccccc1NC(=O)C(=O)NCC(c1ccco1)N1CCc2ccccc21 (configuration not stated)	TRHR PAM 32.9
CCOC(=O)c1cc(C#N)c(SC(C(=O)N2CCCCC2)c2ccccc2)nc1C (configuration not stated)	none (no result: TRHR PAM, PTAP TSG101 blk, TRHR ag, TRPML1 inh)
CCOC(=O)C[C@H]1c2cc(F)ccc2S(=O)(=O)N1Cc1cc(OC)c(OC)c(OC)c1	none (no result: TRHR PAM, PTAP TSG101 blk, TRHR ag, TRPML1 inh)
CN(C)S(=O)(=O)N1CCN(c2cc(Cl)ccc2Cl)CC1	TRHR PAM 35.1
CC(C)(C)CN1CCNC(=O)C1CC(=O)NCCc1ccccc1F (configuration not stated)	TRHR PAM 31
O=c1cc(-c2ccccc2)nc2n1Cc1ccccc1-2	TRHR PAM 31
CCCCCCc1cc2cc(-c3nnc(-c4ccccc4OC)o3)c(=O)oc2cc1O	PTAP TSG101 blk inconclusive, TRHR ag 148, TRPML1 agonist inconclusive
O=C(CN(C(=O)CCC(=O)Nc1ccccn1)c1ccc(F)cc1)NCc1ccco1	none
Cc1ccc(NC(=O)C2CCN(c3ncnc4sc(C)c(C)c34)CC2)cc1S(=O)(=O)N(C)C	none
CS(=O)(=O)N(CC(=O)Nc1ccccc1C(=O)N1CCCC1)c1cccc([N+](=O)[O-])c1	none
CCCCn1c(=O)c(CCC(=O)OCC(=O)NC(=O)NCCOC)nc2ccccc21	none
CCCCn1c(C)cc2c(c1=O)C1O[C@](c3ccsc3)(Cc3ccccc31)O2	TRHR PAM 33.0 (no result: PTAP TSG101 blk, TRPML1 agonist, TRPML1 inh)
CCC(C)(C)NC(=O)C(c1cccs1)N(CC1CCCO1)C(=O)Cn1nnc2ccccc21 (configuration not stated)	TRHR PAM 38
CC(C)NS(=O)(=O)c1ccc(NC(=O)C(C)OC(=O)CCCOc2ccccc2)cc1 (configuration not stated)	TRHR PAM 30.2
CCCn1c(=O)c(C(=O)OCC)c(O)c2cc(Br)ccc21	TRHR PAM 31.7
CC(=O)c1sc2nc(-c3cccs3)cc(C(F)(F)F)c2c1N	PTAP TSG101 blk inconclusive, TRHR ag 40.9, TRPML1 agonist inconclusive
CCCCCCc1cc2cc(-c3nnc(-c4cc(OC)c(OC)c(OC)c4)o3)c(=O)oc2cc1O	PTAP TSG101 blk inconclusive
CCOc1ccc(N(CC(=O)NC2CCCC2)C(=O)CCC(=O)Nc2ccccn2)cc1	none
NCCCN(Cc1ccc(Cl)c(Cl)c1)c1ccc(Br)cn1	none (no result: TRHR PAM, PTAP TSG101 blk, TRHR ag, TRPML1 inh)
COc1ccc(CC(=O)OCC(=O)NC(=O)NC2CCCC2)cc1	none
O=C1c2ccccc2C(=O)N1CCSC(=S)N1CCOCC1	TRHR PAM 40.5
C#CCOCCOCCOCCNc1nc(N2CCN(C(=O)[C@H]([C@@H](C)CC)n3cc([C@@H](N)CC(C)C)nn3)CC2)nc(N2CCN(C(=O)[C@H](CCCCN)n3cc([C@@H](N)CC(C)C)nn3)CC2)n1	TRHR PAM 38
O=C(CNC(=O)c1ccccc1)N[C@H](C(=O)Nc1cc(C(F)(F)F)ccc1Cl)c1ccccc1	none (no result: PTAP TSG101 blk, TRPML1 agonist, TRPML1 inh)
CCOCC(=O)Nc1cccc(OC)c1	TRHR PAM 30.5
CC(=O)Nc1cc([N+](=O)[O-])cc(NC(C)=O)c1NC(C)=O	none (no result: TRHR PAM, PTAP TSG101 blk, TRHR ag, TRPML1 inh)
O=C(COc1ccccc1C(=O)OCC(=O)N1CCOCC1)Nc1ccc(Br)cc1	none (no result: TRHR PAM, PTAP TSG101 blk, TRHR ag, TRPML1 inh)
COc1ccccc1/C=C/C=N/n1c(-c2n[nH]c3c2CCC3)n[nH]c1=S	none
CCCCN(CCCC)c1ccc(C=Nc2ccc(/C=C/c3ccnc4ccccc34)cc2)cc1C	none (no result: TRHR PAM, PTAP TSG101 blk, TRHR ag, TRPML1 inh)
COc1ccc(/C(=C/Nc2cccc(Br)c2)C(C)=O)cc1OC	TRHR PAM 40.7
Cc1cccc(Oc2nc3c(C)cccn3c(=O)c2/C=C(\C#N)c2nc3ccccc3s2)c1	none (no result: PTAP TSG101 blk)
CC(=O)N1CCc2nc3sc(C(=O)c4ccc(F)cc4)c(N)c3c(C(F)(F)F)c2C1	TRHR ag 37, TRPML1 agonist inconclusive (no result: PTAP TSG101 blk)
Cc1c(CCOC(=O)C23CC4CC(CC(C4)C2)C3)sc[n+]1CC#N	TRHR PAM 41
CN(CC(=O)Nc1ccc(F)cc1)C(=O)CSc1ccc2c(c1)OCCO2	none
CN(C)S(=O)(=O)c1cccc(NC(=S)NCc2ccco2)c1	TRHR PAM 38.5
C#CCOCCOCCOCCNc1nc(N2CCN(C(=O)[C@H](CCCCN)n3cc([C@@H](N)C(C)CC)nn3)CC2)nc(N2CCN(C(=O)[C@H](CCCCN)n3cc([C@@H](N)CO)nn3)CC2)n1 (some centres not stated)	TRHR PAM 37 (no result: PTAP TSG101 blk, TRPML1 agonist, TRPML1 inh)
CCOC(=O)c1c(C)sc(-c2c(-c3cccc(Cl)c3)[nH]c3c2c(=O)n(C)c(=O)n3C)c1O	TRHR ag 169.3, TRPML1 agonist inconclusive (no result: PTAP TSG101 blk)
CCOc1ccc(CN2CCN(C3CCC3)CC2CCO)cc1 (configuration not stated)	none
CC1=CC(C)(C)N2C(=O)C3(C(C#N)=C(N)Oc4cc(O)ccc43)c3cccc1c32 (configuration not stated)	TRHR PAM 32.1
CCCCNC(=O)[C@@H]1CC=C[C@@H]2CCN(C3CCCCC3)C(=O)[C@@H]21	none (no result: TRHR PAM, PTAP TSG101 blk, TRHR ag, TRPML1 inh)
O=C(Nc1cccc(F)c1)Nc1ccc2c(c1)CCC2	none
